A number with no mark means an inactive call. Active and inactive are the calls of the source. Calls follow the shape of the dose curve; as a rule, active = well fitted inhibition curve with a large enough effect in the repeat runs (not every such curve was filed as active); inconclusive = weak or mixed curves; inactive = flat fitted curve, though single readings scatter.
molecular target: Thyrotropin-releasing hormone receptor (Homo sapiens) (UniProt P34981); experiment: qHTS assay to identify small molecule antagonists of the thyrotropin-releasing hormone receptor (TRHR) signaling pathway (AID 1346877); details: TRHR-HEK293, TRH-induced calcium fluorescence, antagonist mode; series mostly up to 51.3 µM; activity, negative = inhibition: at the top concentration
Sequence (P34981 whole entry, looked up): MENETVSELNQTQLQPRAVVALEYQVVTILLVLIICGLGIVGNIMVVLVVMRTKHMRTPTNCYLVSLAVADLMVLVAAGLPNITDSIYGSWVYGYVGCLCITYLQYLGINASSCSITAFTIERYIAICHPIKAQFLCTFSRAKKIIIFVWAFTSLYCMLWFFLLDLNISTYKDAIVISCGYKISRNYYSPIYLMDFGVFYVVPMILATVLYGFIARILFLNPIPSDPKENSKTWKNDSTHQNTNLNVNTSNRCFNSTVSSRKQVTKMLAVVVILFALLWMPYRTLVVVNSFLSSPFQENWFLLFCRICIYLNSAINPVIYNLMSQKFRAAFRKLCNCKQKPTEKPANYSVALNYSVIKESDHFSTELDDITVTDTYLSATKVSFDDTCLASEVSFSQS
From the text: National Center for Advancing Translational Sciences [NCATS]
NIH Chemical Genomics Center [NCGC]
U.S. Environmental Protection Agency [EPA]
National Institutes of Environmental Health Sciences [NIEHS]
National Toxicology Program [NTP]
U.S. Food and Drug Administration [FDA]
Thyrotropin-releasing hormone (TRH) receptor (TRHR) is a G-protein-coupled receptor which binds the tripeptide thyrotropin releasing hormone. TRHR is found in the brain and, when bound by TRH, acts (through phospholipase C) to increase intracellular inositol trisphosphate. It plays a crucial role in the anterior pituitary where it controls the synthesis and secretion of thyroid stimulating hormone and prolactin. The TRHR-Hek293 assay is a cell-based assay, and it has the potential to screen G protein-coupled receptors. A compound/drug can either activate (agonist) or suppress (antagonist) GPCRs that can be monitored by levels of intracellular calcium. In this assay, the Tox21 10K compound library was screened to identify potential TRHR antagonists.
Tox21 Assay Protocol Summary:
The TRHR-Hek293 cells were dispensed at 1500cells/4uL/well in 1536-well black-clear bottom plates using a Multidrop dispenser. After the assay plates were incubated at a 37 C/5% CO2 incubator for 18 hours, 4 uL of Dye-Loading Solution was added to each well. The plates were incubated at 37 C for 2 hours. For agonist mode, 23 nL of compounds dissolved in DMSO, positive controls or DMSO only was transferred to the assay plate by a pin tool. The fluorescence intensity in the plates was measured using FDSS 7000EX kinetic plate reader for 3 min at 1 sec intervals. For antagonist mode, 23 nL of compounds dissolved in DMSO, positive controls or DMSO only was transferred to the assay plate by a pin tool. After 5 min incubation at room temperature, 1 uL of TRH was added on the top of the cell/compound mixtures to achieve a final agonist concentration of 1 nM. The fluorescence intensity in the plates was measured using FDSS 7000EX kinetic plate reader for 3 min at 1 sec intervals. Each test compound was measured at 15 concentrations and in triplicates.
% is scaled to controls: 0 for no effect and ±100 for the full control effect.

SMILES | activity, negative = inhibition | Potency
NC(=O)N1C(=O)C(C(=O)c2cc(Cl)cs2)c2cc(F)c(Cl)cc21 (stereo not given) | -21.2% | 
Nc1c(Cl)cc(Cl)cc1Cl | 1.71% | 
CCN(CCC#N)c1ccc(N=Nc2c(Cl)cc([N+](=O)[O-])cc2Cl)cc1 | -3.13% | 
CCOc1ccc2nc3cc(N)ccc3c(N)c2c1 | -0.555% [at 23.6 µM] | 
CCCCCCCCCCC=O | -2.77% | 
CC(C)CCCCCCCCCCCCCCC(=O)O | 6.45% | 
CCN(C(=O)c1cc(C)cc(OC[C@H](C)Nc2ccncc2)c1)C(C)C | 4.94% [at 23.6 µM] | 
O=C(Oc1ccccc1)c1ccccc1C(=O)Oc1ccccc1 | -5.47% | 
COc1cc(/C=C/C(=O)O[C@H]2CC[C@]34C[C@]35CC[C@]3(C)[C@@H]([C@H](C)CCC=C(C)C)CC[C@@]3(C)[C@@H]5CC[C@H]4C2(C)C)ccc1O | 0.217% [at 23.6 µM] | 
N=C1N=C(N)c2ccccc21 | -1.22% | 
CSc1ccc2c(c1)C(N1CCN(C)CC1)Cc1ccccc1S2 (stereo not given) | 0.54% [at 23.6 µM] | 
CCCCCCCCOc1ccccc1C(=O)Nc1ccc(C(=O)OCC[N+](C)(CC)CC)cc1 | 6.78% [at 23.6 µM] | 
Oc1cc2ccccc2c2ccccc12 | 5.66% | 
CNC(=O)c1ccccc1 | 0.367% | 
COC(=O)C1=C(C)NC(C)=C(C(=O)OCC(C)C)C1c1ccccc1[N+](=O)[O-] (stereo not given) |  | inactive
O=C(NO)C1(NS(=O)(=O)c2ccc(Oc3ccc(F)cc3)cc2)CCOCC1 | -3.64% | 
Nc1ccc(N)c2ccccc12 | 3.49% | 
CCC(C)(C)C1CCCCC1OC(C)=O (stereo not given) | 0.219% | 
O=C1c2c(O)ccc(Nc3ccc(CCO)cc3)c2C(=O)c2c([N+](=O)[O-])ccc(O)c21 | -7.12% | 
Cc1cccc(N(C)C(=S)Oc2ccc3c(c2)C2CCC3C2)c1 (stereo not given) | 2.75% [at 23.6 µM] | 

SMILES | activity, negative = inhibition | Potency
CCCCCCCC/C=C/CCCCCCCC1=NCCN1CCO | 0.131% | 
N#CC1(c2ccc(F)cc2)CCC(=O)CC1 | -1.74% [at 23.6 µM] | 
On1ccccc1=S | -31.6% | 
CCCCN1C(=O)[C@@H]([C@H](O)C2CCCCC2)NC(=O)C12CCN(Cc1ccc(Oc3ccc(C(=O)O)cc3)cc1)CC2 | 0.375% | 
O=c1[nH]cnc2nc[nH]c12 | 0.232% [at 23.6 µM] | 
CCc1cc(Cc2cc(CC)c(N)c(CC)c2)cc(CC)c1N | -5.95% | 
CCN(CC)CCNC(=O)c1c(C)[nH]c(/C=C2\C(=O)Nc3ccc(F)cc32)c1C | -1.29% [at 23.6 µM] | 
CC[C@@]1(O)C(=O)OCc2c1cc1n(c2=O)Cc2c-1nc1ccccc1c2/C=N/OC(C)(C)C | -4.22% [at 23.6 µM] | 
C1CCCC1 | -0.479% | 
CC[C@H]1O[C@]2(CC[C@@H]1C)C[C@@H]1C[C@@H](C/C=C(\C)C[C@@H](C)/C=C/C=C3\CO[C@@H]4[C@H](O)C(C)=C[C@@H](C(=O)O1)[C@]34O)O2 | 2.19% | 
Clc1ccc2n[nH]nc2c1 | 0.211% | 
CCc1cc(SCc2sc(-c3ccc(C(F)(F)F)cc3)nc2CN2CCN(c3ccc(OC)cc3)CC2)ccc1OCC(=O)O | -25.6% | 
C=C(C)C(=O)OCC(O)COc1ccc(C(C)(C)c2ccc(OCC(O)COC(=O)C(=C)C)cc2)cc1 (stereo not given) | -30.4% | 
CO[Si](CCCNc1ccccc1)(OC)OC | 1.07% | 
COc1cccc2c1C(=O)c1c(O)c3c(c(O)c1C2=O)C[C@@](O)(C(=O)CO)C[C@@H]3O[C@H]1C[C@H](N)[C@H](O[C@@H]2CCCCO2)[C@H](C)O1 | -0.146% [at 23.6 µM] | 
Cn1cc(C(=O)[C@@H]2CCc3nc[nH]c3C2)c2ccccc21 | 1.68% [at 23.6 µM] | 
C[C@@H]1C[C@H]2[C@@H]3CCC4=CC(=O)C=C[C@]4(C)[C@@]3(Cl)[C@@H](O)C[C@]2(C)[C@@]1(OC(=O)c1ccco1)C(=O)CCl | 1.12% [at 23.6 µM] | 
CN(C)c1ccc(C2(c3ccc(N(C)C)cc3)OC(=O)c3cc(N(C)C)ccc32)cc1 | 22.2% | 
Nc1nc2ccccc2n1Cc1ccc(F)cc1 | -5.1% [at 23.6 µM] | 
CCCCCCCCCCCCCCCC(=O)OC[C@H](O)[C@H]1OC(=O)C(O)=C1O | 1.86% | 

— PubChem BioAssay (Tox21)
